The text below walks through data of PubChem BioAssay (Tox21).

Where “and” joins values, the source holds several entries; their conditions need not be identical. Equal values may be shown once. Inconclusive results are not listed. More than one record can exist for a structure, and the calls need not agree. Calls of active or inactive are those of the source. Unless noted, the call rests on the fitted dose curve; in most records, active means well fitted curve in the direction sought with a large enough effect in the repeat runs; inconclusive means weak or mixed curves; inactive means no such curve, though single readings can be large; an effect the other way counts as inactive or inconclusive.

A short description of assay [1]: qHTS assay to identify small molecule agonists of the hypoxia (HIF-1) signaling pathway - cell viability counter screen (AID 1224844; calls by dose curve; further: nearly all actives have a fitted effect of over 50% in size; further: potency means the concentration at half of the fitted maximal effect). The method, boiled down: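 Luminescent ATP content (CellTiter-Glo, 30 min, room temperature) served as the viability measure in HRE-bla ME-180 cells exposed to compounds for 17 hrs in low-serum medium (0.5% dialyzed FBS).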
On the technique in general: In qHTS, concentration-response curves come from the screen itself.

The nature of assay [2]: qHTS assay to identify small molecule agonists of H2AX (AID 1224845; active means well fitted activation curve with a large enough effect in the signal ratio in the repeat runs, not every such curve was filed as active; the % refers to the signal ratio; further: potency means the concentration at half of the fitted maximal effect). The method, boiled down:
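Phospho-H2AX Ser139 measured by HTRF (ex 320 nm; em 665 and 620 nm) after 24 hr antibody incubation. Compounds, 15 concentrations, 0.76% DMSO, were applied to CHO-K1 cells for 3hr at 37C before lysis.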

Assay [3] in a line: A CellTox Green Cytotoxicity Assay to monitor cytotoxicity in HEK293 cells - 0 hour (AID 1224869). Further: nearly all actives have a fitted effect of over 50% in size. The gist of the method:
(§1)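 Each value comes from one timepoint of a single continuous run in which HEK293 cells with CellTox Green were exposed to compound for up to 40 h at 37 C, dye fluorescence rising with cell death.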

A short description of assay [4]: qHTS RealTime-Glo MT Cell Viability Assay in HepG2 cells - 40 hour (AID 1224870). Further: nearly all actives have a fitted effect of over 50% in size. The method, boiled down: (§2)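 Real-time viability: cells seeded at 600 per well together with NanoLuc and cell-permeant prosubstrate, compounds added after 5 h incubation. Luminescence tracked at 0, 8, 16, 24, 32 and 40 h of exposure.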
A short description of assay [5]: qHTS RealTime-Glo MT Cell Viability Assay in HepG2 cells - 8 hour (AID 1224873). Further: nearly all actives have a fitted effect of over 55% in size. The method, boiled down: as §2
Assay [6] is described as follows: qHTS RealTime-Glo MT Cell Viability Assay in HEK293 cells - 40 hour (AID 1224874). Further: nearly all actives have a fitted effect of over 50% in size. Further: potency means the concentration at half of the fitted maximal effect. To be noted: RealTime-Glo luminescence; max response: stronger effect = lower value. The gist of the method:
(§3)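 qHTS format; HEK293 cells with NanoLuc/prosubstrate reagent, 37 C/5% CO2 for 5 h pre-dosing; compounds 23 nL in DMSO; luminescence at each time point reflects viable cells.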

The nature of assay [7]: A CellTox Green Cytotoxicity Assay to monitor cytotoxicity in HEK293 cells - 24 hour (AID 1224875). Further: nearly all actives have a fitted effect of over 45% in size. The gist of the method:
as §1

Assay [8] can be described thus: A CellTox Green Cytotoxicity Assay to monitor cytotoxicity in HepG2 cells - 16 hour (AID 1224876). Further: nearly all actives have a fitted effect of over 45% in size. Further: potency means the concentration at half of the fitted maximal effect. The method, boiled down: (§4)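 Continuous culture of HepG2 cells with a membrane-impermeant DNA dye; rising fluorescence marks dead cells. Compound exposure lasted up to 40 h at 37 C, with reads every 8 h from 0 h.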
The nature of assay [9]: A CellTox Green Cytotoxicity Assay to monitor cytotoxicity in HepG2 cells - 24 hour (AID 1224878). Further: nearly all actives have a fitted effect of over 45% in size. Further: potency means the concentration at half of the fitted maximal effect. The method, boiled down:
as §4

Assay [10] can be described thus: A CellTox Green Cytotoxicity Assay to monitor cytotoxicity in HepG2 cells - 40 hour (AID 1224879). Further: nearly all actives have a fitted effect of over 40% in size. Further: potency means the concentration at half of the fitted maximal effect. The gist of the method:
as §4

The nature of assay [11]: qHTS RealTime-Glo MT Cell Viability Assay in HEK293 cells - 0 hour (AID 1224880). Further: top concentration of the series differs between compounds; nearly all actives have a fitted effect of over 45% in size. The method, boiled down: as §3
Assay [12] is described as follows: qHTS assay to identify small molecule agonists of the hypoxia (HIF-1) signaling pathway (AID 1224846; active means well fitted activation curve with a large enough effect in the signal ratio in the repeat runs, not every such curve was filed as active; the % refers to the signal ratio). The gist of the method: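 Measured by blue/green FRET after loading CCF4-AM: beta-lactamase expressed from a hypoxia response element in ME-180 cells. Test agents were delivered in DMSO and left 17 hrs; cells had been plated 5 hrs earlier in low-serum (0.5% dialyzed FBS) medium.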

A short description of assay [13]: qHTS assay to identify small molecule agonists of H2AX - cell viability counter screen (AID 1224847; calls by dose curve; further: nearly all actives have a fitted effect of over 30% in size; further: potency means the concentration at half of the fitted maximal effect). The gist of the method:
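CHO-K1 wt, 1000 cells/well, o/n 37C; cpds 15 conc, 3 h 37C, 0.76% DMSO; CellTiter-Glo, 30 min RT, luminescence.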

A short description of assay [14]: qHTS assay to identify small molecule antagonists of the estrogen related receptor (ERR) signaling pathway from Tox21 library (AID 1224848). Further: nearly all actives have a fitted effect of over 50% in size. Further: potency means the concentration at half of the fitted maximal effect. The method, boiled down: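 Antagonist-mode screen of the Tox21 10K library in an NTP-provided ERR reporter cell line; 18 h compound exposure at 37 C, luminescence measured with ONE-Glo.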
The nature of assay [15]: qHTS assay to identify small molecule agonists of the estrogen related receptor (ERR) signaling pathway from Tox21 library (AID 1224849; calls by dose curve; further: nearly all actives have a fitted effect of over 15% in size). To be noted: ERR reporter cell line, ONE-Glo luciferase, 18 h. The gist of the method:
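We plated ERR reporter cells, waited 6 h, added compounds in DMSO by pin tool and incubated them 18 h at 37 C. ONE-Glo was then added and luminescence read after 30 min.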

Assay [16] is described as follows: qHTS RealTime-Glo MT Cell Viability Assay in HEK293 cells - 32 hour (AID 1224868). Further: nearly all actives have a fitted effect of over 50% in size. Further: potency means the concentration at half of the fitted maximal effect. The method, boiled down: (§5)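 HEK293 cells were seeded at 600 cells/well together with NanoLuc luciferase and cell-permeant prosubstrate, preincubated 5 h at 37 C/5% CO2, then given compound in DMSO by pintool. Luminescence from viable-cell prosubstrate reduction was read repeatedly over 40 h.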

A short description of assay [17]: qHTS RealTime-Glo MT Cell Viability Assay in HEK293 cells - 16 hour (AID 1224872). Further: nearly all actives have a fitted effect of over 50% in size. Further: potency means the concentration at half of the fitted maximal effect. The gist of the method: as §5
The nature of assay [18]: qHTS RealTime-Glo MT Cell Viability Assay in HepG2 cells - 24 hour (AID 1224867). Further: nearly all actives have a fitted effect of over 50% in size. The gist of the method: (§6)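 HepG2 cells were seeded at 600 cells/well together with NanoLuc luciferase and a cell-permeant prosubstrate, preincubated 5 h at 37 C/5% CO2, then pin-dosed with compounds in DMSO. Nonlytic luminescence from viable cells was read at each time point.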
Assay [19] is described as follows: qHTS RealTime-Glo MT Cell Viability Assay in HepG2 cells - 32 hour (AID 1224877). Further: nearly all actives have a fitted effect of over 55% in size. The method, boiled down: as §6
Assay [20] in a line: A CellTox Green Cytotoxicity Assay to monitor cytotoxicity in HEK293 cells - 40 hour (AID 1224871). Further: nearly all actives have a fitted effect of over 45% in size. Further: potency means the concentration at half of the fitted maximal effect. The gist of the method:
as §1

Where [21] appears, read: at 92.4 µM (top of the series) unless noted.
On the % scale 0 is the no-effect control and ±100 the full control effect.

With `[Cd+2].[Cl-].[Cl-]`, the Potency in [1] was 55.4 µM (active); in assay [2] it was 50.9 µM (active) and 56.6 µM (active); in assay [6] it was 12.4 µM (active); in [8] it was 55.4 µM (active) and inactive; in assay [9] it was 22.1 µM (active) and 38.9 µM (active); in assay [10], 19.7 µM (active) and 24.5 µM (active). In addition, the Potency result in [3], in assay [4], in assay [5], in assay [7] and in assay [11] was “inactive” throughout.
On to `CC(C)(C)C(O)/C(=C\c1ccc(Cl)cc1Cl)n1cncn1` (configuration not stated), for which the Potency entry in [1], in assay [3] and in [11] was “inactive” in each case. In [12], the compound was called inactive. The Potency in assay [13] is 122 µM (active); in assay [14], 33 µM (active); in assay [16] it was 29.7 µM (active); in [17], 29.7 µM (active); in assay [10] it was 52.8 µM (active). Also, the activity change, positive = activation in assay [15] (setting [21]) was -63.4% (inactive).
For `CC[C@H](C)[C@H]1O[C@]2(C=C[C@@H]1C)C[C@@H]1C[C@@H](C/C=C(\C)[C@@H](O[C@H]3C[C@H](OC)[C@@H](O[C@H]4C[C@H](OC)[C@@H](O)[C@H](C)O4)[C@H](C)O3)[C@@H](C)/C=C/C=C3\CO[C@@H]4[C@H](O)C(C)=C[C@@H](C(=O)O1)[C@]34O)O2`, the Potency is 28.9 µM (active) in assay [1], 7.2 µM (active) in assay [14] and 10.3 µM (active) in [6]. In addition, the Potency entry in [2], in assay [3], in assay [7] and in assay [11] was “inactive” in each case. Also, the activity change, positive = activation in assay [15] (setting [21]) is -67% [at 42.5 µM] (inactive).
`C[C@]12CC[C@H]3[C@@H](CCC4=CC(=O)CC[C@@]43C)[C@@H]1CC[C@@H]2O`: the Potency entry in [1], in assay [13], in [18], in [3], in assay [4] and in assay [5] was “inactive” each time. The Potency entry in [7], in assay [8], in assay [19], in [9] and in assay [11] was “inactive” in each case. Further, the Potency in assay [16] and in assay [6] was 48.6 µM (active) throughout.
For `CN(C)c1ccc(N=Nc2ccccc2)cc1`, the Potency result in assay [1], in assay [18], in assay [3], in assay [4], in assay [8] and in assay [19] was “inactive” each time. In addition, the Potency entry in [9], in assay [10] and in [11] was “inactive” throughout. Moreover, in [12], the call was inactive.
On to `c1ccc2cc3c(cc2c1)-c1cccc2cccc-3c12`, for which the Potency entry in [1], in [13], in assay [14], in [18], in assay [16] and in [3] was “inactive” in each case. The Potency result in assay [4], in assay [20], in [17], in assay [5], in assay [7] and in [19] was “inactive” each time. Besides, the Potency entry in assay [9] and in assay [11] was “inactive” each time. In addition, the max response in assay [6] was 18.7% (inactive).
For the compound `Clc1ccc(C(c2ccc(Cl)cc2)C(Cl)(Cl)Cl)cc1`, the Potency was 24.7 µM (active) in [1]; 101 µM (active) and 89.8 µM (active) in assay [13]; 54.9 µM (active) and 61.1 µM (active) in [14]; 39.2 µM (active) in assay [16]; 55.3 µM (active) and inactive in assay [20]; 39.2 µM (active) in [17]. Further, the Potency entry in [10] is “inactive and 54.9 µM (active)”. In addition, the activity change, positive = activation in assay [15] (at 42.5 µM (top of the series)) was -17.1% (inactive); in assay [15] (at 92.4 µM (top of the series)), -47.6% (inactive) and -41.9% (inactive). Further, the Potency result in assay [18], in assay [3], in assay [4], in [5], in [8] and in assay [19] was “inactive” each time. Further, the Potency result in assay [9] and in assay [11] was “inactive” each time.
On to `COP(=O)(OC)SCn1c(=O)oc2cc(Cl)cnc21`, for which the Potency in assay [1] and in assay [10] was 49 µM (active) throughout. Moreover, in assay [12], the compound was called inactive. The activity change, positive = activation in assay [15] (setting [21]) is -27.7% (inactive). For the same compound, the Potency result in [18], in [3], in [4], in [5], in assay [7] and in [8] was “inactive” throughout. Also, the Potency result in [19], in assay [9] and in [11] was “inactive” throughout.
